Measured values reported in PubChem BioAssay (EPA / NIEHS).
Calls of active or inactive are those of the source. How the source made its calls: active means hit-call score of the fitted dose curve at least 0.9, where 1 is the maximum; inactive means score below 0.9.

Key:
Conditions in all cases: mRNA level, 48 h; actives raise or lower the signal
[1] = read-out: Paternally Expressed 10 (PEG10), PEG10 (gene 23089); assay: LTEA_HepaRG_PEG10: Life Technologies and Expression Analysis (LTEA) Assay for Paternally Expressed 10 (PEG10) using HepaRG (AID 2283520)
Outline: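 Differentiated HepaRG cells, plated 48 h then switched to serum-free induction medium, were exposed in duplicate for 48 h to eight half-log concentrations topping at 100 uM in 0.5% DMSO. PEG10 mRNA was quantified by TaqMan qRT-PCR, normalised to ACTB, GAPDH and POLR2A.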

[2] = read-out: Protein phosphatase 2A (PPP2R4), PTPA (gene 5524); assay: LTEA_HepaRG_PPP2R4: Life Technologies and Expression Analysis (LTEA) Assay for Protein phosphatase 2A (PPP2R4) using HepaRG (AID 2283522)
Outline: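 Differentiated HepaRG cells in serum-free induction medium were exposed in duplicate for 48 h to eight concentrations, top 100 uM with half-log dilutions, in 0.5% DMSO. PPP2R4 mRNA was quantified by TaqMan qRT-PCR, normalized to ACTB, GAPDH and POLR2A.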

[3] = read-out: Phosphatase and tensin (PTEN), PTEN (gene 5728); assay: LTEA_HepaRG_PTEN: Life Technologies and Expression Analysis (LTEA) Assay for Phosphatase and tensin (PTEN) using HepaRG (AID 2283523)
Outline: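 Read-out is PTEN transcript level by multiplexed TaqMan qRT-PCR after 48 h chemical treatment of human HepaRG cultures in serum-free induction medium. Concentrations spanned 100 uM downward in half-log steps, 0.5% DMSO throughout; activity fitted in both directions against vehicle.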

[4] = read-out: solute carrier (SLC22A1), SLC22A1 (gene 6580); assay: LTEA_HepaRG_SLC22A1: Life Technologies and Expression Analysis (LTEA) Assay for solute carrier (SLC22A1) using HepaRG (AID 2283524)
Outline: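 HepaRG (human liver line), 48 h dosing in serum-free induction medium; 8 conc., half-log down from 100 uM, 0.5% DMSO vehicle, duplicates. Endpoint: SLC22A1 mRNA, qRT-PCR, housekeeping-normalized; gain/loss fit vs DMSO.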

[5] = read-out: Pyruvate Dehydrogenase Kinase 4 (PDK4), PDK4 (gene 5166); assay: LTEA_HepaRG_PDK4: Life Technologies and Expression Analysis (LTEA) Assay for Pyruvate Dehydrogenase Kinase 4 (PDK4) using HepaRG (AID 2283525)
Outline: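 In this multiplexed human HepaRG expression assay, cells are treated 48 h with test chemicals across an eight-point range starting at 100 uM. PDK4 mRNA changes, normalized to ACTB/GAPDH/POLR2A, are fitted in both directions relative to vehicle.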

[6] = read-out: NAD(P)H dehydrogenase [quinone] 1 (NQO1), NQO1 (gene 1728); assay: LTEA_HepaRG_NQO1: Life Technologies and Expression Analysis (LTEA) Assay for NAD(P)H dehydrogenase [quinone] 1 (NQO1) using HepaRG (AID 2283526)
Outline: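 Differentiated HepaRG cells, plated 48 h and then switched to serum-free induction medium, were exposed in duplicate for 48 h to 8-point half-log concentrations up to 100 uM in 0.5% DMSO. mRNA measured by qRT-PCR, normalized to ACTB, GAPDH, POLR2A; bidirectional fit versus DMSO.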

[7] = read-out: Nuclear factor erythroid 2-related factor 2 (Homo sapiens) (UniProt Q16236); assay: LTEA_HepaRG_NFE2L2: Life Technologies and Expression Analysis (LTEA) Assay for Nuclear factor erythroid 2-related factor 2 (NFE2L2) Transcription Factor using HepaRG (AID 2283527)
Outline: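 Transcript level of NFE2L2 is the read-out, measured by microfluidic TaqMan qRT-PCR and normalized to three housekeeping genes. Human HepaRG cultures received test chemical for 48 h at up to 100 uM in half-log steps. Gain or loss of signal is fitted relative to 0.5% DMSO.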

[8] = read-out: Signal transducer and activator of transcription 3 (Homo sapiens) (UniProt P40763); assay: LTEA_HepaRG_STAT3: Life Technologies and Expression Analysis (LTEA) Assay for Signal transducer and activator of transcription (STAT3) using HepaRG (AID 2283529)
Outline: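 Read-out is STAT3 mRNA level by qRT-PCR, normalized to three housekeeping genes, in human HepaRG liver cells treated for 48 h. Concentrations ran from 100 uM downward in half-log steps; curves were fitted for gain or loss relative to 0.5% DMSO.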

[9] = read-out: solute carrier (SLCO1B1), SLCO1B1 (gene 10599); assay: LTEA_HepaRG_SLCO1B1: Life Technologies and Expression Analysis (LTEA) Assay for solute carrier (SLCO1B1) using HepaRG (AID 2283530)
Outline: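 Gain or loss of SLCO1B1 mRNA is fitted against the 0.5% DMSO vehicle in human HepaRG liver cells treated 48 h at up to 100 uM in half-log steps. Expression comes from qRT-PCR normalized to endogenous controls.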

[10] = read-out: sulfotransferase 2A1 (SULT2A1), SULT2A1 (gene 6822); assay: LTEA_HepaRG_SULT2A1: Life Technologies and Expression Analysis (LTEA) Assay for sulfotransferase 2A1 (SULT2A1) using HepaRG (AID 2283531)
Outline: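 Cells were plated and cultured 48 h, switched to serum-free induction medium, then dosed in duplicate for 48 h (8 concentrations, max 100 uM). RNA was isolated and SULT2A1 expression measured by qRT-PCR; gain or loss of signal fitted relative to DMSO.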

[11] = read-out: Transforming Growth Factor (TGFA), TGFA (gene 7039); assay: LTEA_HepaRG_TGFA: Life Technologies and Expression Analysis (LTEA) Assay for Transforming Growth Factor (TGFA) using HepaRG (AID 2283532)
Outline: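 HepaRG (human liver line), 48 h exposure, 8 conc. half-log down from 100 uM, 0.5% DMSO vehicle, duplicates; serum-free induction medium. TGFA mRNA by TaqMan qRT-PCR, ACTB/GAPDH/POLR2A normalization; gain/loss fit vs DMSO.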

[12] = read-out: TIMP1, TIMP1 (gene 7076); assay: LTEA_HepaRG_TIMP1: Life Technologies and Expression Analysis (LTEA) Assay for TIMP1 using HepaRG (AID 2283534);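 further: TaqMan qRT-PCR signal normalized to ACTB GAPDH and POLR2A housekeeping genes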
Outline: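 We dosed human liver HepaRG cultures for 48 hours with up to 100 uM test chemical and measured TIMP1 expression by qRT-PCR. Activity in either direction is fitted relative to the 0.5% DMSO vehicle.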

[13] = read-out: Tumor necrosis factor receptor 1 (TNFRSF1A), TNFRSF1A (gene 7132); assay: LTEA_HepaRG_TNFRSF1A: Life Technologies and Expression Analysis (LTEA) Assay for Tumor necrosis factor receptor 1 (TNFRSF1A) using HepaRG (AID 2283535)
Outline: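 Expression of TNFRSF1A in human HepaRG liver cells was measured by qRT-PCR 48 h after chemical dosing (maximum 100 uM). Bidirectional curve fitting used 0.5% DMSO as baseline.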

[14] = read-out: Thyroid Hormone Responsive (THRSP), THRSP (gene 7069); assay: LTEA_HepaRG_THRSP: Life Technologies and Expression Analysis (LTEA) Assay for Thyroid Hormone Responsive (THRSP) using HepaRG (AID 2283536)
Outline: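 mRNA induction or loss relative to 0.5% DMSO vehicle was fitted bidirectionally across an eight-point curve whose highest exposure was 100 uM. Human HepaRG liver cells received chemicals in duplicate over 48 h before RNA extraction.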

[15] = read-out: Cellular tumor antigen p53 (Homo sapiens) (UniProt P04637); assay: LTEA_HepaRG_TP53: Life Technologies and Expression Analysis (LTEA) Assay for Tumor Protein P53 (TP53) using HepaRG (AID 2283537)
Outline: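 HepaRG, 48 h exposure, top 100 uM, half-log 8-point, 0.5% DMSO vehicle, duplicates. Read: TP53 mRNA by TaqMan qRT-PCR, normalised to ACTB/GAPDH/POLR2A; bidirectional fit vs DMSO.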

[16] = read-out: UDP glucuronosyltransferase (UGT1A1), UGT1A1 (gene 54658); assay: LTEA_HepaRG_UGT1A1: Life Technologies and Expression Analysis (LTEA) Assay for UDP glucuronosyltransferase (UGT1A1) using HepaRG (AID 2283538)
Outline: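 Differentiated human HepaRG cells in serum-free induction medium were exposed in duplicate for 48 h to eight half-log concentrations up to 100 uM in 0.5% DMSO. UGT1A1 mRNA was quantified by TaqMan qRT-PCR, normalized to ACTB, GAPDH and POLR2A, and fitted bidirectionally against DMSO.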

[17] = read-out: UDP glucuronosyltransferase (UGT1A6), UGT1A6 (gene 54578); assay: LTEA_HepaRG_UGT1A6: Life Technologies and Expression Analysis (LTEA) Assay for UDP glucuronosyltransferase (UGT1A6) using HepaRG (AID 2283539)
Outline: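 Endpoint is UGT1A6 transcript induction or loss in a human liver cell line, quantified by TaqMan qRT-PCR 48 h after dosing. Concentrations ran from 100 uM downward in half-log steps in 0.5% DMSO; activity was fitted in both directions versus vehicle.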

[18] = read-out: Transforming Growth Factor (TGFB1), TGFB1 (gene 7040); assay: LTEA_HepaRG_TGFB1: Life Technologies and Expression Analysis (LTEA) Assay for Transforming Growth Factor (TGFB1) Transporter using HepaRG (AID 2283533)
Outline: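 Expression change of TGFB1 in human HepaRG cells is measured after a 48 h chemical exposure, up to 100 uM in 0.5% DMSO vehicle. Curves are fitted in both directions relative to the DMSO baseline.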

[19] = read-out: succinate dehydrogenase complex iron sulfur subunit B (SDHB), SDHB (gene 6390); assay: LTEA_HepaRG_SDHB: Life Technologies and Expression Analysis (LTEA) Assay for succinate dehydrogenase complex iron sulfur subunit B (SDHB) using HepaRG (AID 2283528)
Outline: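 HepaRG, 48 h exposure, 8-pt half-log series from 100 uM in 0.5% DMSO, duplicates. Readout: SDHB mRNA by Fluidigm qRT-PCR vs housekeeping genes; bidirectional fit relative to DMSO.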

[20] = read-out: Nuclear factor NF-kappa-B p105 subunit (Homo sapiens) (UniProt P19838); assay: LTEA_HepaRG_NFKB1: Life Technologies and Expression Analysis (LTEA) Assay for Nuclear Factor Kappa B Subunit 1 (NFKB1) using HepaRG (AID 2283521);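 further: TaqMan qRT-PCR transcript normalised to ACTB GAPDH and POLR2A housekeeping genes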
Outline: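 Differentiated human HepaRG cells were exposed for 48 h in serum-free induction medium to eight concentrations (top 100 uM, half-log steps, 0.5% DMSO), in duplicate. NFKB1 mRNA was measured by TaqMan qRT-PCR, normalized to ACTB/GAPDH/POLR2A, and fitted bidirectionally against DMSO.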

Measured: AC50

Chain of Signal transducer and activator of transcription 3 (Homo sapiens) (P40763 whole entry, looked up): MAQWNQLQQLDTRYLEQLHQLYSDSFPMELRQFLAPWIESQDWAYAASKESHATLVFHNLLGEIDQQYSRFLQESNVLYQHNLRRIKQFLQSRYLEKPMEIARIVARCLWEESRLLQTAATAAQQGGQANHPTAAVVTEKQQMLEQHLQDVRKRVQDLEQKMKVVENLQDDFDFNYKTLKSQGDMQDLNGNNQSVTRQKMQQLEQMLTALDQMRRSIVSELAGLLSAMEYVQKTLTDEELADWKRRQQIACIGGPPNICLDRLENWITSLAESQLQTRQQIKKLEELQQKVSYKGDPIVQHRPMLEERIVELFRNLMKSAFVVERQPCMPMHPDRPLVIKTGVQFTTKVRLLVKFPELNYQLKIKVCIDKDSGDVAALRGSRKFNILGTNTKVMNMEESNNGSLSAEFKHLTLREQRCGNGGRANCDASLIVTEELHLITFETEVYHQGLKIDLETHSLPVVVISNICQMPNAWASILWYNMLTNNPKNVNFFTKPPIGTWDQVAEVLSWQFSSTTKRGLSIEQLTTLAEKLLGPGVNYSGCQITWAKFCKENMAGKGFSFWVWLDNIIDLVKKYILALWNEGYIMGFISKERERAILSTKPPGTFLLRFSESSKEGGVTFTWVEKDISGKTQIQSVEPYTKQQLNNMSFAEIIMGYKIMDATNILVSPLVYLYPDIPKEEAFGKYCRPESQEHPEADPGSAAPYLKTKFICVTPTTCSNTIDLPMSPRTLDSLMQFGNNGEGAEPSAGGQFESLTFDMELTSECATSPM
Chain of Nuclear factor NF-kappa-B p105 subunit (Homo sapiens) (P19838 whole entry, looked up): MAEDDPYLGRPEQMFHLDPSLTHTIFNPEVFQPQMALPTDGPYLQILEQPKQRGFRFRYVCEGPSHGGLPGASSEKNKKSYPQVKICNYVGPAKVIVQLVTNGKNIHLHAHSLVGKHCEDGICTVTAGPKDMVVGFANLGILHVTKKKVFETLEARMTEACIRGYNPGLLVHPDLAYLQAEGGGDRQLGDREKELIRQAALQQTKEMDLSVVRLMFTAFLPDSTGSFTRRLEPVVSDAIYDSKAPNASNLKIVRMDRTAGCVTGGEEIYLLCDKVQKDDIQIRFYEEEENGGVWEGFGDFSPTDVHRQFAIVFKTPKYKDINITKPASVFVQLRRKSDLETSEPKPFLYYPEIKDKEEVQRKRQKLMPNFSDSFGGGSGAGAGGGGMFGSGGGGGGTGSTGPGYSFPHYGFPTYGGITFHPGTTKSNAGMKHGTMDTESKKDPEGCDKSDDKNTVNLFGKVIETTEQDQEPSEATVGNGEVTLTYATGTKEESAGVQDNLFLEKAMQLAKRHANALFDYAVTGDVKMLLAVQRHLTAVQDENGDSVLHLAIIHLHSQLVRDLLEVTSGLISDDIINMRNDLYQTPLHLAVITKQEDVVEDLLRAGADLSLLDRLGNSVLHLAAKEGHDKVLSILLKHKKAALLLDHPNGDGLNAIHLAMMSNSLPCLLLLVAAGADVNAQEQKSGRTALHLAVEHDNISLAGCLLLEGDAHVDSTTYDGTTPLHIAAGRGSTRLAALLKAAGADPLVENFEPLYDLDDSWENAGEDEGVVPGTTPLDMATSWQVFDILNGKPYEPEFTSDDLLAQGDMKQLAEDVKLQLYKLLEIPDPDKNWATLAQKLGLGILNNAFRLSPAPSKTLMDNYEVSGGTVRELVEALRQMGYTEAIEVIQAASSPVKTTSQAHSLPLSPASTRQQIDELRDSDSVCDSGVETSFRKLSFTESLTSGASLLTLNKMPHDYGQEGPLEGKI
Chain of Nuclear factor erythroid 2-related factor 2 (Homo sapiens) (Q16236 whole entry, looked up): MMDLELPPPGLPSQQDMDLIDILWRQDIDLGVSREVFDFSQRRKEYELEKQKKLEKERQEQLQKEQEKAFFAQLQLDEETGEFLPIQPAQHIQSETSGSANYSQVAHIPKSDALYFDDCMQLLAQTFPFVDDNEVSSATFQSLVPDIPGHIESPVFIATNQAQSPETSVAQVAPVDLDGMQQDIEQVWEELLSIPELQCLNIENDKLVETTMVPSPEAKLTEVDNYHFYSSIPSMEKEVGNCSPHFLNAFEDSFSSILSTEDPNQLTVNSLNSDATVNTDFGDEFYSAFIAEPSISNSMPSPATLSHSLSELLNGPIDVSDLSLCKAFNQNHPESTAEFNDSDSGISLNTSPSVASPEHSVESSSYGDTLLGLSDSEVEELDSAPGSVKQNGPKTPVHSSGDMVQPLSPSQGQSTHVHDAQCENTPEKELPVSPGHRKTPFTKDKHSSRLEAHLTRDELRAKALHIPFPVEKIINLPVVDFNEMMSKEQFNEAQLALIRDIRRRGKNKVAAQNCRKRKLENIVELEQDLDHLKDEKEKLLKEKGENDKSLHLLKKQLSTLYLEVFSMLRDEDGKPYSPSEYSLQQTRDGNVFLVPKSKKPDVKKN
Chain of Cellular tumor antigen p53 (Homo sapiens) (P04637 whole entry, looked up): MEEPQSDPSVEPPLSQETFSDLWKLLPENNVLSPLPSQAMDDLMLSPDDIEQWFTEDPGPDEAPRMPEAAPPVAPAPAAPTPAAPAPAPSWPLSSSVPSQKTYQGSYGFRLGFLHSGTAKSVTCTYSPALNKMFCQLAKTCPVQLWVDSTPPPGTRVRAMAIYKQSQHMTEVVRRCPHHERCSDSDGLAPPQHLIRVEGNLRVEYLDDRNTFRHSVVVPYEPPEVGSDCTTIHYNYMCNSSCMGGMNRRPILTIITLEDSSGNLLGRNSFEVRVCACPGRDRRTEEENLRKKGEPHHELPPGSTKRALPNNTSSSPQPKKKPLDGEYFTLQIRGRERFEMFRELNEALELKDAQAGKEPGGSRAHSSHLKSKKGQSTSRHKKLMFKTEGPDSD

COP(=S)(OC)Oc1ccc([N+](=O)[O-])c(C)c1
active: [16] 11.5 µM
inactive: [1] | [2] | [3] | [4] | [5] | [6] | [7] | [8] | [9] | [10] | [11] | [12] | [13] | [14] | [15] | [17]

Cc1nc(N(C)C)nc(OC(=O)N(C)C)c1C
inactive: [1] | [2] | [3] | [4] | [5] | [6] | [7] | [8] | [9] | [10] | [11] | [18] | [12] | [13] | [14] | [17]
active: [16] 13.9 µM

COCc1cnc(C2=NC(C)(C(C)C)C(=O)N2)c(C(=O)O)c1 (configuration not stated)
inactive: [1] | [2] | [3] | [4] | [5] | [6] | [7] | [19] | [8] | [9] | [10] | [11] | [18] | [13] | [14] | [16] | [17]

Cc1cnc(C2=NC(C)(C(C)C)C(=O)N2)c(C(=O)O)c1 (configuration not stated)
inactive: [1] | [2] | [3] | [4] | [5] | [6] | [7] | [8] | [9] | [10] | [11] | [13] | [14] | [15] | [16] | [17]

CCOc1cc(C(C)(C)C)ccc1C1COC(c2c(F)cccc2F)=N1 (configuration not stated)
active: [10] 8.25 µM | [16] 8.48 µM
inactive: [1] | [20] | [2] | [3] | [4] | [5] | [6] | [7] | [8] | [9] | [11] | [13] | [14] | [17]

CS(=O)(=O)c1ccc(C(=O)C2C(=O)CCCC2=O)c([N+](=O)[O-])c1
inactive: [1] | [20] | [2] | [3] | [4] | [5] | [6] | [7] | [8] | [9] | [10] | [11] | [13] | [14] | [15] | [16] | [17]

CC1(C)CON(Cc2ccccc2Cl)C1=O
inactive: [20] | [2] | [3] | [4] | [5] | [6] | [7] | [8] | [9] | [10] | [11] | [13] | [14] | [15] | [17]
active: [1] 22.5 µM | [16] 9.92 µM

CCNP(=S)(OC)O/C(C)=C/C(=O)OC(C)C (configuration not stated)
inactive: [1] | [20] | [2] | [3] | [4] | [5] | [6] | [8] | [9] | [10] | [11] | [13] | [15] | [17]
active: [7] 9.92 µM | [14] 32.6 µM | [16] 9.32 µM

Clc1nc(Cl)nc(Nc2ccccc2Cl)n1
inactive: [1] | [20] | [2] | [3] | [4] | [5] | [6] | [7] | [8] | [9] | [10] | [11] | [12] | [13] | [14] | [15] | [16] | [17]
